# A selection: hits, their analogues and other compounds. The true share with any hit is near 2.6%.
# ClpP mod: qHTS Assay for Activators of ClpP; ATP-dependent Clp protease proteolytic subunit (Bacillus subtilis (strain 168)), P80244; purified B. subtilis ClpP, FRET peptide cleavage, 20 min; Potency, µM (titrated, usually from 57.5 µM), for the others: top-dose activity change, negative = active; hit rate 1.9% among 340,000; AID 651965, 2013; active = well fitted falling curve with a large enough effect; inconclusive = small, poorly fitted or top-dose-only effect; inactive = no such curve, though single readings can be large or run the other way; note: potency is the fitted concentration of half-maximal effect; the source files actives as falling curves though it sought activators and does not explain the sign; nearly all actives have a fitted effect of over 65% in size
#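 ClpP 10 microg/mL final, pH 8 Tris/KCl buffer with BSA, glycerol, Tween-20; compound pinned in; FRET-FV substrate; RT 20 min; Ex320/Em430; ΔFRET vs ADEP 5.8 microM, DMSO, no enzyme.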
# p53 reactivator: mutant p53 re-activation in reporter cells; H1299 p53-A138V BP100-luciferase reporter, luminescence, 24 h; Potency, µM (top dose mostly 92.2 µM), inactives show at the highest dose activity change, positive = activation, hits mostly activators; hit rate 0.063% among 320,000; active = well fitted activation curve with a large enough effect; inconclusive = small, poorly fitted or top-dose-only effect; inactive = no such curve, though single readings can be large or run the other way; note: potency is the fitted concentration of half-maximal effect; % of control where 0% means no effect; nearly all actives have a fitted effect of over 45% in size
#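 p53-null H1299 cells stably carrying temperature-sensitive p53-A138V and a BP100-luciferase reporter were pinned with compounds (4-point, 1:5 series) and held 24 hrs at 37 deg C. Luminescence was read 10 min after detection reagent.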
# KCNH2 WT inh: inhibitors of human wildtype KCNH2 potassium channel. Q12809. U2OS, BacMam KCNH2, thallium flux FluxOr; stronger effect = lower value. activity change, % at 1.84 µM. hit rate 0.37% among 340,000. AID 720551;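 active = maximum activity change below -70%; inconclusive = maximum activity change between -70% and -50%; inactive = maximum activity change above -50%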; note: % is set by controls: 0 for no effect and ±100 for the full control effect
# Target sequence (Q12809 whole entry, looked up): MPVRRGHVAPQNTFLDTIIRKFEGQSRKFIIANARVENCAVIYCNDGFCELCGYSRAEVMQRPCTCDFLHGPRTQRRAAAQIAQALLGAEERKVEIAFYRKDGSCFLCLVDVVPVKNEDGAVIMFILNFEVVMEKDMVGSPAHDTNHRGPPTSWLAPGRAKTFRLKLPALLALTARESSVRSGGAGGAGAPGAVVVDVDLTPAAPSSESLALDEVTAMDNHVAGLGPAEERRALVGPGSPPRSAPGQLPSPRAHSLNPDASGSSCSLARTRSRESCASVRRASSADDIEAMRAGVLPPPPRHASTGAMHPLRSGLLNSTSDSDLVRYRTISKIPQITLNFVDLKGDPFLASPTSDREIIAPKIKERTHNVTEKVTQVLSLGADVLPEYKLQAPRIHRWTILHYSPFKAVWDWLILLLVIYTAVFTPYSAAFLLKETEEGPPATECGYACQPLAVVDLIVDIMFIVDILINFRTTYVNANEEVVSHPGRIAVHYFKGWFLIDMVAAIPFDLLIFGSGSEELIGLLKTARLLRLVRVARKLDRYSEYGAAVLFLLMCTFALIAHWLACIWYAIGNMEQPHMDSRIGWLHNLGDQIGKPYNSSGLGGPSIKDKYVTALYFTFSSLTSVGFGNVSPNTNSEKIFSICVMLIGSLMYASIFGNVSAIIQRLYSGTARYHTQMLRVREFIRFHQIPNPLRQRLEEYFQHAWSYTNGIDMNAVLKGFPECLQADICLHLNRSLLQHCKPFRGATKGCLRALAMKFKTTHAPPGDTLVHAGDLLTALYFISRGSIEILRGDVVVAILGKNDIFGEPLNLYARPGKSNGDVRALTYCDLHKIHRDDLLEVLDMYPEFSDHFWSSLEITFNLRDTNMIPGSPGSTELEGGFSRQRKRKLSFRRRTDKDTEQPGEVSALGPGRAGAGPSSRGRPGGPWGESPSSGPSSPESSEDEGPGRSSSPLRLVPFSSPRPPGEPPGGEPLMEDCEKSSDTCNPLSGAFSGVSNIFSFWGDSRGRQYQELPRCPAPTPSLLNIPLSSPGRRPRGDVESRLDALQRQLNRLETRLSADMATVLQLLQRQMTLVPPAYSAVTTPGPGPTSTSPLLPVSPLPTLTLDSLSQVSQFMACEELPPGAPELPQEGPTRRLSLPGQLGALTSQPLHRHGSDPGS
#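 U2OS cells transduced with wild-type KCNH2 virus are loaded with FluxOr dye for 45 min, and thallium flux is measured in kinetic reads before and after stimulation buffer. Rate constants are normalized to DMSO controls.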
# KCNH2 3.1 inh: KCNH2 3.1 (human) potassium channel inhibition; U2OS KCNH2 3.1, thallium flux FluxOr; stronger effect = lower value; activity change, % (tested at about 1.8 µM); hit rate 0.95% among 340,000;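 active = maximum activity change below -70%; inconclusive = maximum activity change from -70% to -50%; inactive = maximum activity change above -50%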;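 note: thallium influx rate constant from kinetic fluorescence after stimulation buffer; % is set by controls: 0 for no effect and ±100 for the full control effect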
#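 Kinetic fluorescence (2 min after stimulation buffer) measures Tl+ influx through KCNH2 3.1 expressed by viral transduction in U2OS cells; the rate constant is normalized against DMSO controls serving as positive and negative references.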
# TRPV1 ag: agonists of human vanilloid receptor 1 (TRPV1) | hit rate 0.19% among 320,000 | activation, % at 8.33 µM | AID 540275 | Q8NER1 | TRPV1-expressing cells, Fluo-8 calcium influx, agonist mode; in the data active = activation above about 80%; inconclusive = between about 30% and that limit; note: 0% is about no effect
#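 TRPV1-expressing cells were cultured overnight at 35.5C and loaded with Fluo-8 calcium dye for 40 to 90 min at room temperature. After a 10 s baseline, compound was added and calcium influx was read kinetically for 3 min (ex 480/em 520 nm).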
# TRPV1 potentiator: human TRPV1 potentiation | Q8NER1 | TRPV1-expressing cells, Fluo-8 calcium influx, capsaicin EC20 potentiation | potentiation, % at 8.33 µM | hit rate 0.02% among 320,000 | AID 540277; in the data active = potentiation above about 80%; inconclusive = between about 30% and that limit; note: 0% is about no effect
#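 Fluo-8 calcium influx in TRPV1-expressing cells, kinetic read (ex 480/em 520 nm). Compound added and read 3 min for agonist activity, followed by capsaicin at EC20 final and 2 min further read for enhancement.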
# * = called active by the depositor; ? = inconclusive; nt = not tested or not shown; ! = not confirmed by another sample.
SMILES,ClpP mod,p53 reactivator,KCNH2 WT inh,KCNH2 3.1 inh,TRPV1 ag,TRPV1 potentiator
COc1ccccc1C(=O)Nc1ccnn1C1CCN(CCCC2CCCC2)CC1,-1%,4%,-143*,-114*,3,-1
Fc1ccc(-n2c(-c3ccco3)nc3nc4ccccc4nc32)cc1,?,-2%,-10,6,15,-15
Cc1cc(C)nc(N2CCC(C(=O)NCc3ccco3)CC2)n1,16µM*,-10%,-9,-4,1,-5
CCOC(=O)c1cnc2ccc(OC)cc2c1Nc1ccc(OCc2ccccc2Cl)cc1,0%,nt,nt,nt,nt,nt
Cc1ccc(C2CC(c3cccs3)=NN2C(=O)CSc2nc3ccccc3o2)cc1 (stereo not drawn),14µM*,6%,-9,2,5,12
COc1cc2c(cc1OC)[C@@H](NC(=O)Cc1ccc(F)cc1)[C@H](OCc1ccccc1)C2,2%,9%,-16,-131*,nt,nt
CCOc1ccc(-n2cc(-c3ccccc3)c3c(NCc4ccccc4)ncnc32)cc1,5%,nt,nt,nt,nt,nt
Cc1ccc(-c2nn(-c3ccccc3)cc2CO)o1,32µM*,?,-4,-14,-2,8
COc1ccc(C2Nc3ccccc3C(=O)N2c2ccccc2F)cc1COc1ccc(NC(C)=O)cc1 (stereo not drawn),4%,nt,nt,nt,nt,nt
Cc1ccc(CNC(=O)c2cc3c(s2)-c2ccccc2SC3)cc1,109%,nt,nt,nt,nt,nt
O=S(=O)(c1ccc(Cl)cc1)N1CCOCC1,1%,nt,nt,nt,nt,nt
O=C1CCNc2ccc(-c3ccccc3)cc21,-16%,17%,-7,-2,19,-3
Cc1cc(Sc2nnc(N)s2)c2ccccc2n1,1%,-14%,4,-78*,-11,24
Cc1ccc(C(=O)N(Cc2ccco2)Cc2sccc2C)cc1,-1%,nt,nt,nt,nt,nt
CCCCNC(=O)Cc1c(O)c2ccccc2[nH]c1=O,20µM*,1%,-4,3,1,-33
COc1ccccc1-c1nnc(NC(C)=O)s1,28µM*,?,3,-16,2,?
O=C(COc1ccccc1C(=O)Nc1ccccc1)NC1CCCCC1,1%,nt,nt,nt,nt,nt
CCN(CC)c1ccc(NC(=O)C(NS(=O)(=O)c2cccs2)C(C)C)c(C)c1 (stereo not drawn),1%,nt,nt,nt,nt,nt
Cc1cc(F)ccc1-c1cc(C(=O)N2CCN(c3ccncc3)CC2)[nH]n1,-4%,nt,nt,nt,nt,nt
COc1cc2c(NC3CCN(C)CC3)nc(N3CCCN(C)CC3)nc2cc1OCCCC(C)C,4%,nt,nt,nt,nt,nt
O=c1nc(-c2ccccc2)cc(-c2ccccc2)[nH]1,28µM*,-4%,-5,19,-3,17
CCc1ccc(Nc2ccc3nonc3c2[N+](=O)[O-])cc1,nt,nt,-134*,-159*,nt,nt
CCc1nn(CC(=O)NCCCN2CCN(C)CC2)c(=O)c2cc3sccc3n12,?,11%,-12,6,1,-9
COc1ccc(C[C@H]2CN3C(=NC[C@@H]3Cc3ccc(O)cc3)N2CCNC(=O)c2ccc(C)c(Br)c2)cc1,-1%,-3%,-81*,0,1,16
O=[N+]([O-])c1ccc(OCCN2CCNCC2)cc1,0%,-1%,-38,-74*,4,-20
CC[C@]12c3[nH]c4ccccc4c3CCN1C(=O)C(CC(=O)NCCN1CCOCC1)C[C@@H]2C(=O)N1CCN(C(=O)C2CC2)CC1 (stereo partly drawn),-1%,-2%,-114*,6,nt,nt
Nc1c(-c2cccc(Cl)c2)cnn1-c1ccccc1,nt,11%,-6,-88*,24,-6
CCCC(=O)N1CCCC(c2cc(C(=O)NCc3ccccc3)no2)C1 (stereo not drawn),0%,nt,nt,nt,nt,nt
Cc1ccc(NC(=O)CN2C(=O)c3ccccc3C2=O)cc1,28µM*,11%,2,7,-2,-1

# Bioassay records from PubChem.
